From PubChem
miR-21 act – qHTS Assay for Modulators of miRNAs and/orActivators of miR-21. HeLa miR-21 FLuc reporter, luciferase, 48 h. Potency, µM (doses to about 38.3 µM), without a hit: top-dose activity change, positive = activation, usual class: activators. 340,000 tested, under 10 active. AID 2288, 2010;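 also: % of control where 0% means no effect; miR-21 action dims this reporter so a rising signal means less miR-21 action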
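HeLa miR-21-FLuc reporter line, endogenous miR-21; 2000 cells/well in DMEM/10% FBS; compound titration up to ~40uM final, 48 h, 37 degree Celsius; luciferase detection reagent, 15 min lysis, CCD luminescence.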
JMJD2E inh – qHTS Assay for Inhibitors of Human Jumonji Domain Containing 2E (JMJD2E); Lysine-specific demethylase 4E (Homo sapiens), B2RXH2; JMJD2E catalytic domain, FDH-coupled NADH fluorescence (FDH is formaldehyde dehydrogenase); Potency, µM (highest dose often 57.1 µM), for inactives: top-dose activity change, negative = inhibition, actives largely listed as inhibitors; 230,000 tested, 1.6% active; AID 2147, 2009; active = well fitted inhibition curve with a large enough effect, not every such curve was filed as active; inconclusive = small, poorly fitted or top-dose-only effect, or another doubt; inactive = no such curve, though single readings can be large or run the other way;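 also: potency is read from the fitted curve at half-maximal effect; 0% = wells with enzyme and -100% = buffer wells without enzyme; nearly all actives have a fitted effect of over 50% in size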
Target sequence (B2RXH2 1-337 limits assumed): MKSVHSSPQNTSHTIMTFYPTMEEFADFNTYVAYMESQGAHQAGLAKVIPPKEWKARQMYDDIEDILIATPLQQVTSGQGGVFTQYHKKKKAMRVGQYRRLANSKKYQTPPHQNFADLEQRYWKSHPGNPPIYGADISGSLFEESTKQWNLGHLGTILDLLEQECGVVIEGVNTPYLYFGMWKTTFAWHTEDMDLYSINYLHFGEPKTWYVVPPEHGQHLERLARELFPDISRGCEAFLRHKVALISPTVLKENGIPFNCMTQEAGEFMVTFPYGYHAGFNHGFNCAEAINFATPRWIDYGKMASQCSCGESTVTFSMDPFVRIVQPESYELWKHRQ
G9a inh – qHTS Assay for Inhibitors of Histone Lysine Methyltransferase G9a. G9a H3K9 monomethylation, AlphaScreen, 2 h. 350,000 tested, 8.8% active. Potency, µM (titrated, usually from 102 µM), for inactives: at the top dose activity, negative = inhibition, most hits filed as inhibitors. Histone-lysine N-methyltransferase EHMT2 (Homo sapiens), Q96KQ7; also: potency is read from the fitted curve at half-maximal effect; % is scaled to controls: 0 for no effect and ±100 for the full control effect; nearly all actives have a fitted effect of over 75% in size
Target sequence (Q96KQ7 913-1193 limits assumed): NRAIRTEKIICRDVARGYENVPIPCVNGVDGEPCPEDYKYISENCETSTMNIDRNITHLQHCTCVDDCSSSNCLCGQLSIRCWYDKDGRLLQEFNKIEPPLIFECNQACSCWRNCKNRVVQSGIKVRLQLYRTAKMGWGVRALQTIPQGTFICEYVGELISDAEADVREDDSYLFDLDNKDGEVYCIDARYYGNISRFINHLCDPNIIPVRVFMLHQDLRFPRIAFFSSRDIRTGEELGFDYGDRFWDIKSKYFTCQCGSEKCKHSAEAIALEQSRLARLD
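Step 1: enzyme (final 20 nM) with compound, 15 min RT. Step 2: substrate peptide 500 nM and SAM 20 uM, 2 h RT. Step 3: anti-H3K9me1 antibody and AlphaScreen beads, 10 min, then plate read.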
LMNA splice mod – qHTS Assay for Modulators of Lamin A Splicing; 200,000 tested, 0.01% active; Potency, µM (series often up to 46.1 µM), without a hit: at the top dose ratio change, negative = inhibition, actives largely listed as inhibitors; HeLa LMNA splicing GFP/RFP minigene ratio, 48 h; active = well fitted inhibition curve with a large enough effect in the signal ratio, with a control signal flat, not every such curve was filed as active; inconclusive = small, poorly fitted or top-dose-only effect, or effect the other way, or a change in a side signal; the % refers to the signal ratio; also: potency is read from the fitted curve at half-maximal effect; % is scaled to controls: 0 for no effect and ±100 for the full control effect
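S3 HeLa stable clones carrying a lamin A-EGFP splicing minigene plus DsRed2 were seeded at 600 cells/well in Opti-MEM with 2% FBS, pin-dosed and incubated 48 h at 37°C. Acumen cytometry (488 nm) gave the GFP/RFP total-intensity ratio.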
Sfp inh – qHTS Assay for Inhibitors of Bacillus subtilis Sfp phosphopantetheinyl transferase (PPTase); Biochemical Sfp PPTase activity, qHTS; Potency, µM, for inactives: largest response in the series, negative = inhibition, actives largely listed as inhibitors; 310,000 tested, 3.5% active; AID 1490, 2009;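 also: the enzyme is Sfp with the accession as filed and its product quenches rhodamine fluorescence; potency is read from the fitted curve at half-maximal effect; 0% = enzyme reaction without inhibitor and -100% = no enzyme wells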
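Fluorescence-quenching assay: 15 nM Sfp-PPTase preincubated 15 min at room temperature with compound, then 5 uM rhodamine-CoA and 12.5 uM BHQ-2-labelled YbbR peptide added. Fluorescence (ex 525/em 598 nm) read at start and after 30 min; difference gives rate.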
ALDH1A1 block – qHTS Assay for Inhibitors of Aldehyde Dehydrogenase 1 (ALDH1A1); AID 1030, 2008; 220,000 tested, 7.3% active; Purified ALDH1A1, NADH fluorescence, propionaldehyde substrate; Potency, µM (titrated, usually from 75.3 µM), inactives show at the highest dose activity, negative = inhibition, usual class: inhibitors; Aldehyde dehydrogenase 1A1 (Homo sapiens), P00352; active = well fitted inhibition curve with a large enough effect, not every such curve was filed as active; inconclusive = small, poorly fitted or top-dose-only effect, or another doubt; inactive = no such curve, though single readings can be large or run the other way;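 also: potency is read from the fitted curve at half-maximal effect; plate controls were no enzyme wells and a reference inhibitor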
An asterisk follows results filed as active; ! = repeats disagree; [ ] = dose if it differs, or a comment. The list is not random: actives were taken first. Their share in the collection is about 13%. Unless noted, calls follow the shape of the dose curve; as a rule, active = well fitted curve in the direction sought with a large enough effect; inconclusive = small, poorly fitted or top-dose-only effect, or another doubt; inactive = no such curve, though single readings can be large; an effect the other way counts as inactive or inconclusive.

`CCN1CCN(C(=O)c2cc3c(=O)n4ccccc4nc3s2)CC1` gave miR-21 act -20.3%, G9a inh -14.8% and Sfp inh 6.9%.
COc1ccc(N(C(=O)c2ccccc2C)S(=O)(=O)c2cccs2)cc1 was read as miR-21 act inconclusive, JMJD2E inh -5.4%, G9a inh -2.6%[59 µM], LMNA splice mod 9.7%, Sfp inh 15.1% and ALDH1A1 block 11.2µM*.
Screening CN1CCN(C(=O)NC2CCCCC2)CC1 returned miR-21 act -4.7%, JMJD2E inh inconclusive, G9a inh 8.91µM*, LMNA splice mod -8.6%, Sfp inh -16.5% and ALDH1A1 block inconclusive.
Screening COc1cc(-c2noc(C)c2C#Cc2ccc(N)cc2)cc(OC)c1OC returned miR-21 act 2.4% and Sfp inh 8.9%.
Screening CSc1nncc(/C(C)=N/O)n1 returned miR-21 act -3.8%, JMJD2E inh 3.4%, G9a inh 0.6%[59 µM], LMNA splice mod -12.1%, Sfp inh 17.1% and ALDH1A1 block 3.4%.
Screening O=C(Nc1cc(Cl)cc(Cl)c1)c1coc(=O)c(Br)c1 returned miR-21 act -0.3%, JMJD2E inh inconclusive, G9a inh 50.1µM*, Sfp inh -14.9% and ALDH1A1 block inconclusive.
For CC1CCCC2(C1)NC(=S)c1c(sc3c1CCCC3)N2 (stereo not drawn) the results were miR-21 act -16.3%, JMJD2E inh -6.6%, G9a inh 8.91µM*, LMNA splice mod 0.5%, Sfp inh 6.31µM* and ALDH1A1 block 3.55µM*.
`Cc1ccc(-c2csc(=S)n2CC(=O)OCC(=O)NCc2ccco2)cc1` gave miR-21 act 6.2%, JMJD2E inh -3.0%, G9a inh -16.1%[59 µM], LMNA splice mod -18.1%, Sfp inh 22.4µM* and ALDH1A1 block inconclusive.
Cc1ccc(C(=O)OCC(=O)Nc2cc(F)ccc2F)cc1NC(=O)c1ccco1 was read as miR-21 act -0.9%, JMJD2E inh 20.4%, G9a inh -6.9%, LMNA splice mod 8.0%, Sfp inh 8.0% and ALDH1A1 block -3.9%.
`O=C(c1ccc(Cl)cc1)c1oc2ccccc2c1CS(=O)c1ccc(Cl)cc1` (stereo not drawn) gave miR-21 act -5.3%, JMJD2E inh -25.7%, G9a inh -27.3%[59 µM], LMNA splice mod inconclusive, Sfp inh 56.2µM* and ALDH1A1 block 3.98µM*.
`Cc1ccc(C)c(S(=O)(=O)N2CCN(C(=O)c3ccc(OCc4c(C)noc4C)cc3)CC2)c1` gave G9a inh -25.3%.
For COc1ccc(C(C)=O)cc1CSc1nc2ccccc2c(=O)n1-c1ccccc1 the results were miR-21 act -1.9%, JMJD2E inh -3.9%, G9a inh 66.0%[59 µM], LMNA splice mod -1.3%, Sfp inh -1.7% and ALDH1A1 block inconclusive.
`Cc1ccc(CNC(=O)C2CCCN(S(=O)(=O)c3cn(C)cn3)C2)cc1` (stereo not drawn) gave miR-21 act -0.7%, G9a inh 2.7%[59 µM] and LMNA splice mod -3.4%[46 µM].
Screening COc1ccc(-n2c(Cc3cccn3C)nnc2SCC(=O)Nc2ccc(C)cc2)cc1 returned miR-21 act 0.4%, JMJD2E inh -14.0%, G9a inh 35.5µM*, LMNA splice mod -3.0%, Sfp inh -2.4% and ALDH1A1 block inconclusive.
For CCCCCc1ccc(OCCCC[n+]2cccc(C)c2)c(CCCCC)c1 the results were miR-21 act -6.4%, JMJD2E inh inconclusive, G9a inh inconclusive, LMNA splice mod inconclusive, Sfp inh -8.4% and ALDH1A1 block inconclusive.
`Cc1ccc2nc(/C(C#N)=C/c3ccc(O)c(O)c3)[nH]c2c1` gave miR-21 act -19.9%, G9a inh 8.91µM* and Sfp inh -25.2%.
For C=CCN(c1ccccc1)S(=O)(=O)c1cccc(C(=O)Nc2ccncc2)c1 the results were G9a inh 11.2%[2.33 µM].
`O=c1oc2c3c(ccc2c2ccccc12)OCN(Cc1ccc(Cl)cc1)C3` gave miR-21 act -5.3% and G9a inh 1.41µM*.
Screening O=C(Cn1c(SCc2ccccc2)nc2ccccc21)N1CCOCC1 returned miR-21 act -33.6%, JMJD2E inh 5.8%, G9a inh -2.9%, LMNA splice mod -17.6%, Sfp inh 17.4% and ALDH1A1 block 4.8%.
Screening CCc1nnc(NC(=O)c2ccc(S(=O)(=O)N(CC)Cc3ccccc3)cc2)o1 returned miR-21 act 28.1%, JMJD2E inh -17.8%, G9a inh -38.0%, LMNA splice mod -25.4%, Sfp inh 19.0% and ALDH1A1 block 17.8µM*.
For CC(C)C(=O)Nc1nnc2n1CCS2 the results were miR-21 act -2.5%, G9a inh inconclusive and LMNA splice mod -21.3%[46 µM].
CC(=O)OCC(CO)OC(C)=O (stereo not drawn) (tested in a mixture with another compound) was read as Sfp inh 0.2%.
For C=CCn1c(=N)n(CC(=O)c2cccc([N+](=O)[O-])c2)c2ccccc21 the results were miR-21 act -19.8%, JMJD2E inh -23.2%, LMNA splice mod 20.9%[46 µM], Sfp inh -18.8% and ALDH1A1 block -16.6%.
For Cc1nn(C)c(C)c1S(=O)(=O)N(CC(=O)N1CCN(c2ccccc2)CC1)c1ccc(C(C)C)cc1 the results were miR-21 act -2.5% and G9a inh -15.9%[59 µM].
O=S(=O)(Nc1cc(S(=O)(=O)N2CCCC2)ccc1O)c1ccc(Cl)s1 was read as G9a inh 56.2µM*.
For O=C(Nc1ccccc1)c1cc(S(=O)(=O)N2CCSCC2)ccc1Cl the results were miR-21 act -6.1%, JMJD2E inh 13.1%, G9a inh -8.6%[59 µM], LMNA splice mod inconclusive, Sfp inh 0.4% and ALDH1A1 block -12.0%.
`Cc1ccsc1C(=O)Nc1ccc(S(=O)(=O)N2CCOCC2)cc1` gave G9a inh -6.2%[59 µM].
`Cc1ccc(-c2nnn(CC(=O)N(CCCO)C(C(=O)NC3CCCC3)c3ccc(F)cc3)n2)o1` (stereo not drawn) gave miR-21 act 0.3%, G9a inh 17.2% and Sfp inh 2.9%.
